Some targets named below: ACACA (UniProt Q13085); COX7C (UniProt P15954); HSDL2 (UniProt Q6YN16); IDH3G (UniProt P51553); ADCK1 (UniProt Q86TW2); ALDH3A2 (UniProt P51648); APOO (UniProt Q9BUR5); ATP5PF (UniProt P18859); COQ3 (UniProt Q9NZJ6); GUF1 (UniProt Q8N442); HADHA (UniProt P40939); MTRF1L (UniProt Q9UGC7); NOCT (UniProt Q9UK39); OGDH (UniProt Q02218); OGDHL (UniProt Q9ULD0); PDSS1 (UniProt Q5T2R2); PHB2 (UniProt Q99623); PMPCA (UniProt Q10713); PRDX6 (UniProt P30041); RMND1 (UniProt Q9NWS8); SAMM50 (UniProt Q9Y512); SDHA (UniProt P31040); SIRT3 (UniProt Q9NTG7); SLC25A19 (UniProt Q9HC21); SPRYD4 (UniProt Q8WW59); TBRG4 (UniProt Q969Z0); TUFM (UniProt P49411).

What all share (assay): cross-linking mass spectrometry
What all share (details): not determined

Chain of ATP5F1D, P30049 (P30049 whole entry): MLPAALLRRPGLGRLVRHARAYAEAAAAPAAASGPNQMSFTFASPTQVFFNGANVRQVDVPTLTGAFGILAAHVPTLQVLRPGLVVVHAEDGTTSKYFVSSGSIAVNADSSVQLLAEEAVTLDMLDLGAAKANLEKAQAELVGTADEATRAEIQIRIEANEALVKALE
Chain of ALDH4A1, P30038 (P30038 whole entry): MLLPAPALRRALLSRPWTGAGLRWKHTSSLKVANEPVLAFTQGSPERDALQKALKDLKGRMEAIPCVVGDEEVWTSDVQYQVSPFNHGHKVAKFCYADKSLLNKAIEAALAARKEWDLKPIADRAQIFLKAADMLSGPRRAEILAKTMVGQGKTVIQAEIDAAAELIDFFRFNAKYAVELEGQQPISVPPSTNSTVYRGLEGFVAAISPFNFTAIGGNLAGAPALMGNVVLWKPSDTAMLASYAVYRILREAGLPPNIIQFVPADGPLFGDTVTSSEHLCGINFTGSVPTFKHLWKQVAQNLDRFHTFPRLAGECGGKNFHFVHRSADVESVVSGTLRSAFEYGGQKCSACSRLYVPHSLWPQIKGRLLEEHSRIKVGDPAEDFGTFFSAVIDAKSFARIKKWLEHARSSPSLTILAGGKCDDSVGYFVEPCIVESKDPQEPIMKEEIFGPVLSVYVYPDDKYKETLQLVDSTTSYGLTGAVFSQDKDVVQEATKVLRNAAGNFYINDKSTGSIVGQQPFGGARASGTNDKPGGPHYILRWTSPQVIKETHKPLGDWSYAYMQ
Chain of TOMM20, Q15388 (Q15388 whole entry): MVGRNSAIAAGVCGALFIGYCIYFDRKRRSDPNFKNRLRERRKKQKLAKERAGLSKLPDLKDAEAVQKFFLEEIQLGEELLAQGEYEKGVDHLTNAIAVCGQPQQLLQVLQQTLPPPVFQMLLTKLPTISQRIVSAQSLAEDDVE
Chain of VDAC2, P45880 (P45880 whole entry): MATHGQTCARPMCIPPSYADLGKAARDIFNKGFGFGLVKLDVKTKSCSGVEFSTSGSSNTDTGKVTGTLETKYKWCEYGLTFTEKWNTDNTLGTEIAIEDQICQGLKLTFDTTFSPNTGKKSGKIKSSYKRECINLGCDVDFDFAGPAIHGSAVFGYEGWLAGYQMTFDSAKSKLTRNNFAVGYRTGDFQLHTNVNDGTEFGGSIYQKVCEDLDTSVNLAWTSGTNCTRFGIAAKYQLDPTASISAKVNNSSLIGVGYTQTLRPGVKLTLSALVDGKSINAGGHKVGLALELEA
Chain of COQ3 (Q9NZJ6 whole entry): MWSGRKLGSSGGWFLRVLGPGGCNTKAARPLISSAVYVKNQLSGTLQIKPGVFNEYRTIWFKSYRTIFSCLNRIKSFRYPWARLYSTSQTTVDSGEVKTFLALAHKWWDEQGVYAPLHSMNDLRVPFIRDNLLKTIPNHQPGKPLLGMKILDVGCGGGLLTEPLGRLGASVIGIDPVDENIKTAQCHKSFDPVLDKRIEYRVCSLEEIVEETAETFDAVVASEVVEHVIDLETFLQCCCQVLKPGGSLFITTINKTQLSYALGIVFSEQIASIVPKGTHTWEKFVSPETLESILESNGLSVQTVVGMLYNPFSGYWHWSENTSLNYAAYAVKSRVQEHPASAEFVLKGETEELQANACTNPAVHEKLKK
Chain of COX5B, P10606 (P10606 whole entry): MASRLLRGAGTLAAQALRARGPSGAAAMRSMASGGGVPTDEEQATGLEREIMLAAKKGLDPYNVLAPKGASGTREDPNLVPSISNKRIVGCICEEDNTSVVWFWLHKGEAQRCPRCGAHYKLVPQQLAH
Chain of COX7C (P15954 whole entry): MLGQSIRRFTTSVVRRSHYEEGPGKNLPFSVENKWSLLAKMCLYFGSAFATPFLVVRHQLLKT
Chain of VDAC1, P21796 (P21796 whole entry): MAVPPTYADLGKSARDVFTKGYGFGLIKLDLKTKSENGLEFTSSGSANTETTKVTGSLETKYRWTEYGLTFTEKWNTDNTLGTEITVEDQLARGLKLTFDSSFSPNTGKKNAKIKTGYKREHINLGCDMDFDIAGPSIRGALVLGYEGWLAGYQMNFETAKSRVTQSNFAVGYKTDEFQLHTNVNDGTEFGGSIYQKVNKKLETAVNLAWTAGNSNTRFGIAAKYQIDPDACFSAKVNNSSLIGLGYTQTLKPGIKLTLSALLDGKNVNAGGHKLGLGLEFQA
Chain of ADCK1 (Q86TW2 whole entry): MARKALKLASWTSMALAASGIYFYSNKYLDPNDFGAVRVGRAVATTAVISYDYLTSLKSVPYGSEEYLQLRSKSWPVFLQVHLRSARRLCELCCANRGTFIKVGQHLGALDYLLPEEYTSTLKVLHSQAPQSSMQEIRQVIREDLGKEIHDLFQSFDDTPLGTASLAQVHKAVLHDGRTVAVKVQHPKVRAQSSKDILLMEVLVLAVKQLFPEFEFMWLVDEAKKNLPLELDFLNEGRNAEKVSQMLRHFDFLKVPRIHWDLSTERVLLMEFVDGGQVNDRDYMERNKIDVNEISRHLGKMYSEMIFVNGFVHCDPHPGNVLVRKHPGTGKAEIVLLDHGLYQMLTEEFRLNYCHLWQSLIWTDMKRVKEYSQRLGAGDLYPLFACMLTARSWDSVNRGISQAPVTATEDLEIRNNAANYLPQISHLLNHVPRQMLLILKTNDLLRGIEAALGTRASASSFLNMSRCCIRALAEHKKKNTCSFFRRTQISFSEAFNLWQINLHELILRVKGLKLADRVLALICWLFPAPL
Chain of ACSM4, P0C7M7 (P0C7M7 whole entry): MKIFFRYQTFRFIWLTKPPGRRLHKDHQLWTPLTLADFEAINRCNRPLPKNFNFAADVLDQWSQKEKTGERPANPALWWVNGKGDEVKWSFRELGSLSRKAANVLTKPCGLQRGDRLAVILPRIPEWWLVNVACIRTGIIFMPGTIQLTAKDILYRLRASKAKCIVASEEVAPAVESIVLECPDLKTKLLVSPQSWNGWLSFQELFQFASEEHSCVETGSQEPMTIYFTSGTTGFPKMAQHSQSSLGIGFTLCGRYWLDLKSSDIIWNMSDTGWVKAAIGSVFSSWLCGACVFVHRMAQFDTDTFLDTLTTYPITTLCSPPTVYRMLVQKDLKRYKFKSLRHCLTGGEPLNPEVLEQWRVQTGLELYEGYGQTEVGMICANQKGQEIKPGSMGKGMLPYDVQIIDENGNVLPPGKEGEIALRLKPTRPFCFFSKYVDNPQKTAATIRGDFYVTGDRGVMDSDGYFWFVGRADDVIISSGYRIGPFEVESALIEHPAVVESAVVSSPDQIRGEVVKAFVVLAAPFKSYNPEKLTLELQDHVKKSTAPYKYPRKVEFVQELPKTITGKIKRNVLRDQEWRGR
Chain of NDUFV3, P56181 (P56181 whole entry): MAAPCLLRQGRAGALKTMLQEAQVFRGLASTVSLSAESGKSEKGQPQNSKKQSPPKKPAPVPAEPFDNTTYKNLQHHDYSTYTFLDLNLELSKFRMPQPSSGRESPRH
Chain of HSDL2 (Q6YN16 whole entry): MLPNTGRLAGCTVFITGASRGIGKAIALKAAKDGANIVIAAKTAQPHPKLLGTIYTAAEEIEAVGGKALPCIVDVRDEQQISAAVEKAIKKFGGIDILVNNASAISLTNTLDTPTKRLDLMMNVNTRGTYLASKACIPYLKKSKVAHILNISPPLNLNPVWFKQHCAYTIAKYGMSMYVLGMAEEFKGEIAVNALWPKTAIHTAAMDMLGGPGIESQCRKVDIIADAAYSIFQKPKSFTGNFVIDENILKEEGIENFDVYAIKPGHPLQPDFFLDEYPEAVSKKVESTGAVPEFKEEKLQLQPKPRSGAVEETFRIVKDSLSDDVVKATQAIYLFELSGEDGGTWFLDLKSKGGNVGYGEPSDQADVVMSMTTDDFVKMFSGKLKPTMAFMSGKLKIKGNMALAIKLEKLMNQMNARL
Chain of MTRF1L (Q9UGC7 whole entry): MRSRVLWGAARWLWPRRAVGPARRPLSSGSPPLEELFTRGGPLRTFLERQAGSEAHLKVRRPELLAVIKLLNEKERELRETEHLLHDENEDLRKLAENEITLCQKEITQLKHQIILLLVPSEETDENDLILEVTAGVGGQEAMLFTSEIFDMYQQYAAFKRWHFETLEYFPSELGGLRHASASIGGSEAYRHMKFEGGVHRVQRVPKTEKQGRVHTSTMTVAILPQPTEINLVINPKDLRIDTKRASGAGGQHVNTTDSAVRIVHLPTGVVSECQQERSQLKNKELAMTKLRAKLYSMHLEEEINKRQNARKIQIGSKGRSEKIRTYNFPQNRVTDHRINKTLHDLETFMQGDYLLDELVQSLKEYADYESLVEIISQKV
Chain of SIRT3 (Q9NTG7 whole entry): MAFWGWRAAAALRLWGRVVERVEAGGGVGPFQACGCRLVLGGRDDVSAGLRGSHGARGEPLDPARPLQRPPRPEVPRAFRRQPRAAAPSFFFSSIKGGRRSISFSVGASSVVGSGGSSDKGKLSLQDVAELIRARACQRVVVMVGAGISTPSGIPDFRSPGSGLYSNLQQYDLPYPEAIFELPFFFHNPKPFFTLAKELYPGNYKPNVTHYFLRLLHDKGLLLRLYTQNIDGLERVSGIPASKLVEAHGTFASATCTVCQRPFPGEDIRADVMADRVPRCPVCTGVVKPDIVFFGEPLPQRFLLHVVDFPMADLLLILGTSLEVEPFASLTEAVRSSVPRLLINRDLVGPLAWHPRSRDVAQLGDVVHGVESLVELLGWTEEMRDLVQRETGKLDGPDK
Chain of NDUFC1, O43677 (O43677 whole entry): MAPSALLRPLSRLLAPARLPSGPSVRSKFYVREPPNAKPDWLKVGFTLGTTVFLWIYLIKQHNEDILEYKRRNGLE
Chain of PRDX6 (P30041 whole entry): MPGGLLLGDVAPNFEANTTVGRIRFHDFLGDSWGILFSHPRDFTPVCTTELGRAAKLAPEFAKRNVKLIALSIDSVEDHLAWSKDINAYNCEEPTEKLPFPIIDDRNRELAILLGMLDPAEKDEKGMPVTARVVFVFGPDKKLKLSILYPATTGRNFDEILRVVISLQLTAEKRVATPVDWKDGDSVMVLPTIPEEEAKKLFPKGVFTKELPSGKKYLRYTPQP

Turning to HSPD1, P10809, the cross-linked residues entry in the assay with ACACA is “K58 - K2167”; with COX7C, “K58 - K34”; with HSDL2, “K418 - K304”; with IDH3G, “K31 - K214”.

For the substance NDUFC1, O43677, the cross-linked residues entry with ADCK1 is given as “K28 - K325”.

Turning to HADHA, P40939, the cross-linked residues entry with ALDH3A2 is listed as “K254 - M1”.

Consider GUF1, Q8N442, for which the cross-linked residues entry with APOO is listed as “K351 - K27”.

ATP5PD, O75947: the cross-linked residues entry with ATP5PF is given as “K63 - K79”.

For DHX30, Q7L2E3, the cross-linked residues result with COQ3 is on record as “K303 - K196”.

For the substance ACADM, P11310, the cross-linked residues result with GUF1 is listed as “K144 - K664”.

On to BCL2, P10415, for which the cross-linked residues result with HADHA is on record as “M1 - K254”.

TOMM20, Q15388: in the assay with MTRF1L, the cross-linked residues entry is listed as “K56 - K74”.

For ALDH4A1, P30038, the cross-linked residues result with NOCT is reported as “K93 - M1”.

In the case of VDAC1, P21796, the cross-linked residues entry with OGDH is recorded as “K61 - K999”.

Turning to PDHA1, P08559, in the assay with OGDHL, the cross-linked residues result is recorded as “K40 - K525”.

In the case of NDUFV3, P56181, in the assay with PDSS1, the cross-linked residues result was “M1 - K91”.

In the case of PHB1, P35232, the cross-linked residues entry with PHB2 is listed as “K202 - K216”.

Take PMPCB, O75439: the cross-linked residues entry with PMPCA was “K148 - K64”.

Regarding COX5B, P10606, the cross-linked residues result with PRDX6 is given as “K57 - K63”.

Regarding BCKDHB, P21953, in the assay with RMND1, the cross-linked residues entry is given as “K381 - K145”.

For VDAC2, P45880, in the assay with SAMM50, the cross-linked residues entry was “K74 - G2”.

On to SNAP29, O95721, for which, in the assay with SDHA, the cross-linked residues result is reported as “K124 - K517”.

For MACROD1, Q9BQ69, the cross-linked residues entry with SIRT3 is reported as “K99 - K399”.

As for BPHL, Q86WA6, in the assay with SLC25A19, the cross-linked residues entry is reported as “V2 - V2”.

As for ATP5F1D, P30049, in the assay with SPRYD4, the cross-linked residues entry is listed as “K136 - K33”.

As to ACSM4, P0C7M7, the cross-linked residues entry with TBRG4 is “K542 - K576”.

Regarding ACACB, O00763, the cross-linked residues entry with TUFM is reported as “K1705 - K259”.

The values are drawn from article PMC10313818.
